# This is a sample that favours compounds with a hit; in the whole collection about 5% have one here.
# VACV mCherry inh – inhibitors of vaccinia virus infection (mCherry reporter signal); Potency, µM (doses to about 36.5 µM), hits mostly inhibitors; Vaccinia virus mCherry reporter infection, fluorescence; 310,000 compounds, 0.63% hits; calls by dose curve; tested in A549 cells; further: nearly all actives have a fitted effect of over 35% in size
# LmPK inhibitor – inhibitors of Leishmania mexicana pyruvate kinase; Q27686; purified LmPK, Kinase-Glo ATP luminescence, 1 h; Potency, µM (series often up to 57.5 µM), most hits filed as inhibitors; 290,000 compounds, 0.37% hits; AID 1721
# Target sequence (Q27686 whole entry, looked up): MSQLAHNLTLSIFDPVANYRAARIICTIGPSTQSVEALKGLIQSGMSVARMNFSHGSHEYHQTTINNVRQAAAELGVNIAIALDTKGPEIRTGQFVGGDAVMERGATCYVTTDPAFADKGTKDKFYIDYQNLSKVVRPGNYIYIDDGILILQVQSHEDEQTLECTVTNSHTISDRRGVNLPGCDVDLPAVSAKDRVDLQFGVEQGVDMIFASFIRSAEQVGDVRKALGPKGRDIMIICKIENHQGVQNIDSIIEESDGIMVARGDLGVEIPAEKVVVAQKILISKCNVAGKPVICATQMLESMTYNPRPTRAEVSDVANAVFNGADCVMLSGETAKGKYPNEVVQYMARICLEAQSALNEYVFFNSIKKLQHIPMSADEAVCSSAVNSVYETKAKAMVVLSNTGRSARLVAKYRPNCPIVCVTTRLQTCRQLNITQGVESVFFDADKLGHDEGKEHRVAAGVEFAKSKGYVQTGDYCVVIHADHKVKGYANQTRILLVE
#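 Pyruvate kinase activity monitored as ATP production (luciferase luminescence). Conditions: 0.1 nM enzyme, 0.5 mM PEP, 0.1 mM ADP, 1 h, RT; normalized against uninhibited and no-enzyme wells.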
# Vaccinia Venus – inhibitors of vaccinia virus (Venus reporter). Vaccinia virus Venus reporter expression, fluorescence. 330,000 compounds, 0.46% hits. AID 720580. Potency, µM (titrated, usually from 36.5 µM), hits mostly inhibitors; calls by dose curve; tested in A549 cells; further: nearly all actives have a fitted effect of over 30% in size
# HCMV antiviral – blocks human cytomegalovirus replication. HFF cells, HCMV-luciferase reporter, 72 h; active compounds read low. activity change, negative = inhibition, % at 57.5 µM. 410,000 compounds, 4.5% hits. AID 1259415; in the data active means activity change below about -60%; inconclusive means no clear call, values can overlap the other calls; inactive means above about -39%
#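 Two-dose cell screen: HFF monolayers treated with compounds and infected with luciferase-expressing HCMV at 1 PFU/cell, 72 h at 37C, then lysed for luciferase measurement.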
# Tb PYK inh – blocks Trypanosoma brucei pyruvate kinase; TbPYK enzyme, Kinase-Glo Plus ATP luminescence, 45 min; Potency, µM (titrated, usually from 76.8 µM), usual class: inhibitors; 410,000 compounds, 0.12% hits; further: nearly all actives have a fitted effect of over 50% in size
#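 In this concentration-response screen, enzyme-free wells defined baseline while DMSO plates tracked drift. Each reaction combined TbPYK, substrate, compound and 130 uM ADP for 45 min at room temperature. Kinase-Glo Plus luminescence gave the signal.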
# A number is an active result; - = inactive; ? = inconclusive; . = no result given; + = active, no number; ! = repeats disagree; [ ] = another dose, or the depositor's remark. Unless noted, the call rests on the fitted dose curve; in most records, active means well fitted curve in the direction sought with a large enough effect; inconclusive means small, poorly fitted or top-dose-only effect, or another doubt; inactive means no such curve, though single readings can be large; an effect the other way counts as inactive or inconclusive.
SMILES,VACV mCherry inh,LmPK inhibitor,Vaccinia Venus,HCMV antiviral,Tb PYK inh
CC1CN(C(=O)Nc2ccccc2)c2ccccc2-[n+]2ccsc21 (stereo not given),-,-,-,-,-
COc1ccc(C)cc1NC(=O)c1cnc2sccn2c1=O,.,-,.,-,.
Cc1nn(-c2ccccc2)c(N)c1N=Nc1cccc(S(=O)(=O)N2CCOCC2)c1,-,-,-,-68,-
CCCNC(=O)CSc1nc(-c2cccs2)cc(C(F)(F)F)n1,.,-,.,-,-
COc1cc(CNc2ccc3[nH]c(=O)[nH]c3c2)ccc1OCc1ccccc1F,?,-,?,?,-
CC(C)(C)n1nnnc1C(C1CC1)N1C(=O)C(=O)c2ccccc21 (stereo not given),.,.,.,-77,.
CCCCC(=O)OC1=C(C(=O)c2ccccc2)N(CCC)S(=O)(=O)c2ccccc21,-,.,-,-86,-
NC(=O)C[C@H](N)c1cn([C@@H](CC(N)=O)C(=O)N2CCNCC2)nn1,-,.,-,-60,-
C(=N\Nc1ccc2nncn2n1)/c1ccccn1,?,-,?,-87,-
Cc1ccc(Cl)cc1N1CCN(C(=O)C2CCN(S(=O)(=O)c3ccc4c(c3)oc(=O)n4C)CC2)CC1,-,.,?,+,-[15.4 µM]
Cc1cc(C(=O)NCC(=O)OC(C(=O)Nc2cc(C(F)(F)F)ccc2Cl)c2ccccc2)ccc1[N+](=O)[O-] (stereo not given),-,-,-,-,-
COc1ccc(CCC(=O)NC(C)C)cc1,-,-,-,-86,-
O=C1c2ccccc2C(=O)c2c1ncn2-c1ccccc1,?,-,?,-68,-
COC(=O)C1=C(c2ccc(F)cc2OCc2ccccc2)C[C@@H]2CC[C@H]1N2C(=O)NCCOc1ccccc1Cl,-,.,?,-,-
COc1cc2c(cc1OC)C(c1cccc(Br)c1)CC(=O)N2 (stereo not given),.,-,.,-,-
Cc1ccc(-c2n[nH]c(=S)n2-c2ccccc2)cc1,-,?,-,-,?
CCOc1ccccc1NC(=O)CSc1nc2cc(OC)c(OC)cc2c2nc(CCn3c(C)nc4ccccc43)nn12,?,.,?,-93,-
Cc1ccc(NC(=O)N/C=C/c2ccco2)c(C)c1,.,-,.,-,-
CC(=O)c1cc2c(=O)c3cc(C)ccc3oc2nc1C,.,14.1µM,-,-,-
COC(=O)Cn1cc(/C=N/NC(=O)COc2cccc3cccnc23)c2ccccc21,-,-,-,-70,-
Cc1ccc(-n2c(-c3nn(C)c(C)c3Cl)n[nH]c2=S)cc1,-,?,-,-,?
Cc1ccnc(NS(=O)(=O)c2ccccc2)c1,.,-,.,-,-
CCOC(=O)c1cc(-c2ccccc2C)n(CC2CC(c3cccc([N+](=O)[O-])c3)=NO2)n1 (stereo not given),-,.,-,-,-
O=C1NC(=O)c2cc(Br)cc3cccc1c23,-,-,-,-,-
O=C(Nn1c(-c2ccncc2)nc2ccccc2c1=O)c1ccccc1Br,-,-,-,-,-
SMILES,VACV mCherry inh,LmPK inhibitor,Vaccinia Venus,HCMV antiviral,Tb PYK inh
Cc1cc(Cl)ccc1OCC(=O)NNC(=O)c1ccc(=O)[nH]c1,-,.,-,-,-
O=C1NN(c2ccccc2)C(=O)/C1=C\c1ccccc1,-,-,-,-,-
COC(=O)C1=C(C)N(c2ccc(F)c(Cl)c2)C(=O)C1,.,-,.,-,-
S=c1[nH]nc(-c2ccc(Cl)cc2)n1-c1cccnc1,.,11.2µM,.,-,?
Cc1c(O)ccc(NC(=O)/C=C/c2ccccc2)c1C,-,-,-,?,-
O=c1/c(=C\c2cc([N+](=O)[O-])cc([N+](=O)[O-])c2O)sc2nc3ccccc3n12,-,-,-,.,28.2µM
COc1cc(/C=C2\CCC(C)C3=C(c4cc(OC)c(OC)c(OC)c4)C(C#N)=C(N)OC32)cc(OC)c1OC (stereo not given),?,.,-,-,-
COC(=O)c1ccc(S(=O)(=O)N2CCC(C(N)=O)CC2)n1C,-,-,-,-,-
O=C1NC(=O)N2CCSC2(Cc2ccccc2)N1 (stereo not given),?,.,-,-98,-
C=Cc1ccc(Cn2c(C)c(C(=O)NCc3ccc4c(c3)OCO4)sc2=O)cc1,-,.,-,-,-
COc1ccc(OC)c(NC(=O)CSc2nc(=O)n(CCN3CCOCC3)c3c2CCC3)c1,-,.,-,-,-
NS(=O)(=O)c1ccc(CCNC(=O)CN2CCN(c3ccccc3O)CC2)cc1,.,-,.,-,-
Cc1c(C(=O)NCc2ccc3c(c2)OCCO3)sc(=O)n1Cc1cccc(C(F)(F)F)c1,-,.,-,-79,-
CCOc1ccc(-c2cc(C)[n+](CCO)c(-c3ccc(OCC)cc3)c2)cc1,-,-,-,-77,-
